Assay results from PubChem BioAssay AID1159580 (chemical genetic matrix, 2015).
Hit rate of the full screen: of about 5,500 compounds, about 2,000 (36%) were called active. Roughly 18% stayed inconclusive and do not appear here. No stated cut-off is given here; in the data, active means normalized growth mostly below about 0.91 (no sharp cut-off); inconclusive means no clear call, values can overlap the other calls; inactive means mostly above about 0.92. The list shows a part of the results.

Test: chemical genetic growth profiling, strain panel (AID 1159580);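 further: tested at 20 µM; growth read once vehicle control cultures reached saturation at 30 °C; 1 = growth at the plate median or of vehicle wells; lower values mean less growth of the strain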
Conditions: growth OD

Measured: normalized growth

COc1ccccc1NC(=S)NCCC(=O)O
inactive: S. cerevisiae deletion strains, locus YAL013W, strain DEP1, hits give low values 1.01 | S. cerevisiae deletion strains, locus YBR229C, strain ROT2, hits give low values 1 | S. cerevisiae deletion strains, locus YCL061C, strain MRC1, hits give low values 1 | S. cerevisiae deletion strains, locus YDL101C, strain DUN1, hits give low values 0.985 | S. cerevisiae deletion strains, locus YDR150W, strain NUM1, hits give low values 0.955 | S. cerevisiae deletion strains, locus YEL061C, strain CIN8, hits give low values 0.991 | S. cerevisiae deletion strains, locus YGR078C, strain PAC10, hits give low values 0.995 | S. cerevisiae deletion strains, locus YHR030C, strain SLT2, hits give low values 1.03 | S. cerevisiae deletion strains, locus YHR087W, strain rtc3, hits give low values 0.986 | S. cerevisiae deletion strains, locus YJL187C, strain SWE1, hits give low values 1.01 | S. cerevisiae deletion strains, locus YJR075W, strain HOC1, hits give low values 1.03 | S. cerevisiae deletion strains, locus YLR039C, strain RIC1, hits give low values 1.03 | S. cerevisiae deletion strains, locus YLR058C, strain SHM2 (second series), hits give low values 1.01 | S. cerevisiae deletion strains, locus YLR085C, strain ARP6, hits give low values 1.03 | S. cerevisiae deletion strains, locus YLR262C, strain YPT6, hits give low values 1.02 | S. cerevisiae deletion strains, locus YML094W, strain GIM5, hits give low values 0.963 | S. cerevisiae deletion strains, locus YMR219W, strain ESC1, hits give low values 1.01 | S. cerevisiae deletion strains, locus YMR263W, strain SAP30, hits give low values 0.989 | S. cerevisiae deletion strains, locus YNL153C, strain GIM3, hits give low values 0.996 | S. cerevisiae deletion strains, locus YNL298W, strain CLA4 (second series), hits give low values 1.02 | S. cerevisiae deletion strains, locus YNL322C, strain KRE1, hits give low values 0.999 | S. cerevisiae deletion strains, locus YNR030W, strain Alg12, hits give low values 1.01 | S. cerevisiae deletion strains, locus YPL055C, strain LGE1, hits give low values 0.919 | S. cerevisiae deletion strains, locus YPL241C, strain CIN2, hits give low values 1.07 | S. cerevisiae deletion strains, locus YPR135W, strain CTF4, hits give low values 0.984 | S. cerevisiae strains, strain wild type, hits give low values 1.01
